According to ChEMBL document CHEMBL3433997, “St. Jude Leishmania screening dataset” (2016):

What was measured:
Type in all cases: functional
[1] = biological target: Solute carrier family 2, facilitated glucose transporter member 1 (Homo sapiens) (UniProt P11166); experiment: ST_JUDE_LEISH: Cytotoxicity at 2uM final concentration against transgenic Leishmania Mexicana promastigotes LmGLUT1 that are glucose transport deficient and complemented with the human glucose transporter GLUT1. Activity is measured by DNA content using SYBR green in vitro
Chain of Solute carrier family 2, facilitated glucose transporter member 1 (Homo sapiens) (P11166 whole entry): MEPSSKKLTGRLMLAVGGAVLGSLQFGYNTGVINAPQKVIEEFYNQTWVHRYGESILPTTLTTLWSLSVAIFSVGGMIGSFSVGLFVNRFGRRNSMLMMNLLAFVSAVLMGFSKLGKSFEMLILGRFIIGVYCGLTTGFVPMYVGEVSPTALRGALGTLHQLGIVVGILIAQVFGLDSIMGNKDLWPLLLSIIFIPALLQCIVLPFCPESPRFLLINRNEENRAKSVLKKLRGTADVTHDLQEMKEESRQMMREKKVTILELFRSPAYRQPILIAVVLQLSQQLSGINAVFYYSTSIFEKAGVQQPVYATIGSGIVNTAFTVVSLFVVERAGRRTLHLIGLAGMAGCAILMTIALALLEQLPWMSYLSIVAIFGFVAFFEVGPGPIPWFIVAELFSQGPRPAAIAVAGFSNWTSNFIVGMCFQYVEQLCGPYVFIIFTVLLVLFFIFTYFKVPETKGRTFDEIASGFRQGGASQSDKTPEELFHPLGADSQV

[2] = biological target: Hexose transporter 1 (Plasmodium falciparum) (UniProt O97467); experiment: ST_JUDE_LEISH: Cytotoxicity at 2uM final concentration against transgenic Leishmania Mexicana promastigotes LmPfHT that are glucose transport deficient and complemented with the Plasmodium falciparum hexose transporter. Activity is measured by DNA content using SYBR green in vitro
[3] = biological target: Glucose transporter (Leishmania mexicana) (UniProt O61059); experiment: ST_JUDE_LEISH: Cytotoxicity at 2uM final concentration against transgenic Leishmania Mexicana promastigotes LmGT2 that are glucose transport deficient and complemented with the L. Mexicana glucose transporter 2. Activity is measured by DNA content using SYBR green in vitro

Structure (SMILES) | inhibition [1] [%] | inhibition [2] [%] | inhibition [3] [%]
COc1cccc(NC(=O)c2ccc(NCCCN3CCC(C)CC3)c([N+](=O)[O-])c2)c1 | 76.1 | 41.7 | 12.8
C[C@@H](CC1CCCCC1)OC(=O)N(C)[C@H]1CCN(C#N)C1 | 14 | 8.54 | 8.86
CCN(CC)c1nc(-c2ccccc2)cc(-c2ccccc2)c1C#N | 1.31 | 1.62 | -0.21
O=C(Nc1ccc(-c2nc3ccccc3[nH]2)cc1)c1ccc(-c2cccc([N+](=O)[O-])c2)o1 | -1.84 | -0.42 | -3.21
NC1CCN(Cc2cccc(-c3ccc(-c4nc5ccccc5[nH]4)cc3)c2)C1 (stereo unspecified) | -1.1 | 2.18 | 1.99
COc1ccc(-c2ccccc2CNC2Cc3ccccc3C2)cc1S(=O)(=O)NCCN1CCCC1 | 2.56 | 0.5 | 2.53
CN(C)c1ccc(-c2csc(C(=O)NCC3CCN(CC4CCCCC4)C3)c2)cc1 (stereo unspecified) | 2.79 | 0.77 | 1.05
CC(C)N1CCN(C(CN2CCN(CCCOc3ccc4nonc4c3)CC2)c2ccc(F)cc2)CC1 (stereo unspecified) | -0.47 | -1.18 | -1.91
COc1ccc(Nc2nc(NC3CCCC3)cc(-c3ccc(OC)cc3)n2)cc1 | -0.76 | 0.56 | -0.75
O=C(NC1CCN(Cc2ccccc2)CC1)c1cccc(-c2cc3cc(Cl)c(Cl)cc3[nH]2)c1 | 2.36 | -1.61 | -0.91
CNC(=O)C1Cc2c([nH]c3c(C)cccc23)C2(N1)C(=O)Nc1ccc(OC(F)(F)F)cc12 (stereo unspecified) | 1.24 | 1.59 | 3.8
O=C(Cc1cccc(Cl)c1)N1CCc2cc3nccc(N4CCN5CCC[C@H]5C4)c3cc21 | 3.68 | 2.69 | 4.38
CCCc1cc(Cc2cnc(N)nc2N)cc(CC)c1OC | 6.06 | 4.59 | 2.29
COCCNC(=O)C(CNC(=O)c1ccc2c(c1)OCO2)NC(=O)c1ccc(-c2ccccc2)cc1 (stereo unspecified) | 3.8 | 0.37 | 0.64
CCN(CCCN1CCCCC1)c1cc(C)nc(Nc2ccc(Br)cc2F)n1 | 0.13 | 2.96 | 1.34
COc1ccc2ncc(Cl)c(NCC3(O)CCC(NCc4ccc5c(n4)NC(=O)CS5)CC3)c2n1 (stereo unspecified) | 4.63 | 3.3 | 1.82

Structure (SMILES) | inhibition [1] [%] | inhibition [2] [%] | inhibition [3] [%]
CN(C)c1ccc(-c2csc(C(=O)NC3CCCCN(CCC(C)(C)C)C3)c2)cc1 (stereo unspecified) | 2.51 | 2.15 | 0.68
O=[N+]([O-])c1ccc(-c2ccc(C=NNc3nc(Nc4ccccc4)nc(Nc4ccccc4)n3)o2)cc1 | 0.91 | -0.88 | -1.48
CCOC(=O)c1nc(-c2cccnc2)[nH]c1NC(=S)NCc1ccccc1 | 1.58 | 0.92 | 3.75
COc1ccc(NC(=O)c2csc(-c3cc(NC(=O)c4ccnc(N5CCCC5)c4)ccc3C)c2)cc1N1CCN(C)CC1 | 1.89 | 2.56 | -1.28
OC1CCCN(Cc2ccc(-c3ccc(-c4nc5cc(F)ccc5[nH]4)s3)cc2)C1 (stereo unspecified) | 3.05 | 2.51 | 1.76
Cc1cccc2nc(-c3cccc(-c4cccc(NC(=O)NCc5cccc(F)c5)c4)c3)[nH]c12 | 4.66 | 6.34 | 5.41
CN(CCN(C)CC(O)c1ccc(Cl)c(Cl)c1)CC(O)c1ccc(Cl)c(Cl)c1 (stereo unspecified) | 11.5 | 9.66 | 9.87
Cc1cc(N2CCOCC2)nc2ccc(NC(=O)c3ccc(Cl)c([N+](=O)[O-])c3)cc12 | 5.45 | 3.08 | 2.75
CCCCCCCNC(=O)NCC1CCCN(CCCCCNC(=O)/C=C/c2ccc(Cl)c(Cl)c2)C1 (stereo unspecified) | 1.71 | 4.27 | 2.15
CN1CCC(Oc2cc(NC(=O)Nc3ccc(-c4ccncc4)c(C(F)(F)F)c3)ccc2Cl)CC1 | 12.6 | 10.6 | 7.11
COc1nc(-n2ccc(=N)cc2)nc2ccccc12 | 12.2 | 13.4 | 2.63
O=C(/C=C/c1ccc(Cl)c(Cl)c1)NCCCCCN1CCCN(C(=O)Nc2ccc(Cl)c(C(F)(F)F)c2)CC1 | -0.86 | -0.33 | -2.37
COc1cc2nc(N(C)C)nc(Nc3ccc4c(cnn4Cc4ccccc4)c3)c2cc1OC | -0.58 | -0.17 | 2.85
Cc1cc(Nc2ccccc2)nc(Nc2ccccc2)n1 | 9.14 | 8.33 | 1.86
CCCC(C)Nc1nc(C)cc(N[C@@H](Cc2ccccc2)C(=O)NCc2cccc(F)c2)n1 (stereo partly specified) | 4.14 | 4.96 | 2.68
O=C(Cn1c(CCc2cccc(F)c2F)nc(=O)c2ccccc21)N(Cc1ccc(-c2ccc(C(F)(F)F)cc2)cc1)C1CCN(C2=NCCS2)CC1 | 3.56 | 4.28 | 4.67
